Results filed as inconclusive are left out. A number with no mark means an inactive call. Active and inactive are the calls of the source. Calls follow the shape of the dose curve; as a rule, active = well fitted inhibition curve with a large enough effect; inconclusive = small, poorly fitted or top-dose-only effect; inactive = flat fitted curve, though single readings scatter.
System: CP286
Test: qHTS profiling for inhibitors of Plasmodium falciparum proliferation (AID 504749); also: nearly all actives have a fitted effect of over 60% in size;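 as to activity, negative = inhibition: 0% = DMSO vehicle and full inhibition = artemisinin control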
Details: P. falciparum in erythrocytes, SYBR Green DNA, 72 h; series mostly up to 28.7 µM; activity, negative = inhibition: at the top concentration
How it was run: (§1)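 Each compound contacts P. falciparum-infected red blood cells for 72 h at 37 C; lysis buffer (Tris, EDTA, saponin, Triton X, SYBR Green I) is added and fluorescence measured next morning; values normalized to controls.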
Potency is read from the fitted curve at half-maximal effect.

Q: With OC[C@H](S)CS as the compound, how does the Potency read?
A: 3.16 µM (active)

Q: Which “activity, negative = inhibition” value does the source give for N[C@H](COP(=O)(O)O)C(=O)O here?
A: 1.08%

Q: For C[N+]1(C)[C@@H]2CC(OC(=O)[C@@H](CO)c3ccccc3)C[C@@H]1[C@H]1O[C@H]12 (stereo partly specified), which “activity, negative = inhibition” value is on record?
A: -0.119%

Q: Which “activity, negative = inhibition” value does the source give for COc1cc2nc(N(C)CCCNC(=O)[C@@H]3CCCO3)nc(N)c2cc1OC here?
A: 0.386% [at 12.8 µM]

System: CP291
Test: as above
Details: P. falciparum in erythrocytes, SYBR Green DNA, 72 h; series mostly up to 28.7 µM; activity, negative = inhibition: at the top concentration
How it was run: as §1

Q: How did the “activity, negative = inhibition” value turn out when CC(=O)N1CCN(c2ccc(OC[C@@H]3CO[C@@](Cn4ccnc4)(c4ccc(Cl)cc4Cl)O3)cc2)CC1 was run?
A: -11.2%

Q: With N[C@H](COP(=O)(O)O)C(=O)O as the compound, how does the “activity, negative = inhibition” value read?
A: -2.77%

Q: Which “activity, negative = inhibition” value does the source give for C[N+]1(C)[C@@H]2CC(OC(=O)[C@@H](CO)c3ccccc3)C[C@@H]1[C@H]1O[C@H]12 (stereo partly specified) here?
A: -2.56%

Q: With COc1cc2nc(N(C)CCCNC(=O)[C@@H]3CCCO3)nc(N)c2cc1OC as the compound, how does the “activity, negative = inhibition” value read?
A: -13.2% [at 12.8 µM]

System: CP297
Test: as above
Details: P. falciparum in erythrocytes, SYBR Green DNA, 72 h; series mostly up to 28.7 µM; activity, negative = inhibition: at the top concentration
How it was run: as §1

Q: With CC(=O)N1CCN(c2ccc(OC[C@@H]3CO[C@@](Cn4ccnc4)(c4ccc(Cl)cc4Cl)O3)cc2)CC1 as the compound, how does the “activity, negative = inhibition” value read?
A: 2.21%

Q: How did the “activity, negative = inhibition” value turn out when N[C@H](COP(=O)(O)O)C(=O)O was run?
A: -1.64%

Q: How did the “activity, negative = inhibition” value turn out when C[N+]1(C)[C@@H]2CC(OC(=O)[C@@H](CO)c3ccccc3)C[C@@H]1[C@H]1O[C@H]12 (stereo partly specified) was run?
A: 0.677%

Q: With COc1cc2nc(N(C)CCCNC(=O)[C@@H]3CCCO3)nc(N)c2cc1OC as the compound, how does the “activity, negative = inhibition” value read?
A: 2.15% [at 12.8 µM]

System: CP305
Test: as above
Details: P. falciparum in erythrocytes, SYBR Green DNA, 72 h; series mostly up to 28.7 µM; activity, negative = inhibition: at the top concentration
How it was run: as §1

Q: With N[C@H](COP(=O)(O)O)C(=O)O as the compound, how does the “activity, negative = inhibition” value read?
A: -9.54%

Q: How did the “activity, negative = inhibition” value turn out when C[N+]1(C)[C@@H]2CC(OC(=O)[C@@H](CO)c3ccccc3)C[C@@H]1[C@H]1O[C@H]12 (stereo partly specified) was run?
A: -1.71%

Q: C(=C/c1ccccc1)/CN1CCN(C(c2ccccc2)c2ccccc2)CC1 was tested. Which “activity, negative = inhibition” value did it give?
A: -3.82% [at 12.8 µM]

Q: COc1cc2nc(N(C)CCCNC(=O)[C@@H]3CCCO3)nc(N)c2cc1OC was tested. Which “activity, negative = inhibition” value did it give?
A: 0.605% [at 12.8 µM]

System: CP315
Test: as above
Details: P. falciparum in erythrocytes, SYBR Green DNA, 72 h; series mostly up to 28.7 µM; activity, negative = inhibition: at the top concentration
How it was run: as §1

Q: OC[C@H](S)CS was tested. Which “activity, negative = inhibition” value did it give?
A: -8.59%

Q: N[C@H](COP(=O)(O)O)C(=O)O was tested. Which “activity, negative = inhibition” value did it give?
A: -6.54%

Q: Which “activity, negative = inhibition” value does the source give for C[N+]1(C)[C@@H]2CC(OC(=O)[C@@H](CO)c3ccccc3)C[C@@H]1[C@H]1O[C@H]12 (stereo partly specified) here?
A: -2.03%

Q: Which “activity, negative = inhibition” value does the source give for C(=C/c1ccccc1)/CN1CCN(C(c2ccccc2)c2ccccc2)CC1 here?
A: -10.3% [at 12.8 µM]

Q: Which “activity, negative = inhibition” value does the source give for COc1cc2nc(N(C)CCCNC(=O)[C@@H]3CCCO3)nc(N)c2cc1OC here?
A: -1.24% [at 12.8 µM]

System: CP325
Test: as above
Details: P. falciparum in erythrocytes, SYBR Green DNA, 72 h; series mostly up to 28.7 µM; activity, negative = inhibition: at the top concentration
How it was run: as §1

Q: Which “activity, negative = inhibition” value does the source give for CC(=O)N1CCN(c2ccc(OC[C@@H]3CO[C@@](Cn4ccnc4)(c4ccc(Cl)cc4Cl)O3)cc2)CC1 here?
A: -14.8%

Q: How did the “activity, negative = inhibition” value turn out when N[C@H](COP(=O)(O)O)C(=O)O was run?
A: 1.75%

Q: With C[N+]1(C)[C@@H]2CC(OC(=O)[C@@H](CO)c3ccccc3)C[C@@H]1[C@H]1O[C@H]12 (stereo partly specified) as the compound, how does the “activity, negative = inhibition” value read?
A: 3.34%

Q: For C(=C/c1ccccc1)/CN1CCN(C(c2ccccc2)c2ccccc2)CC1, which “activity, negative = inhibition” value is on record?
A: -15.2% [at 12.8 µM]

Q: For COc1cc2nc(N(C)CCCNC(=O)[C@@H]3CCCO3)nc(N)c2cc1OC, which “activity, negative = inhibition” value is on record?
A: 0.874% [at 12.8 µM]

System: CP329
Test: as above
Details: P. falciparum in erythrocytes, SYBR Green DNA, 72 h; series mostly up to 28.7 µM; activity, negative = inhibition: at the top concentration
How it was run: as §1

Q: Which “activity, negative = inhibition” value does the source give for CC(=O)N1CCN(c2ccc(OC[C@@H]3CO[C@@](Cn4ccnc4)(c4ccc(Cl)cc4Cl)O3)cc2)CC1 here?
A: -12.2%

Q: For OC[C@H](S)CS, which “activity, negative = inhibition” value is on record?
A: -8.44%

Q: Which “activity, negative = inhibition” value does the source give for N[C@H](COP(=O)(O)O)C(=O)O here?
A: -3.16%

Q: With C[N+]1(C)[C@@H]2CC(OC(=O)[C@@H](CO)c3ccccc3)C[C@@H]1[C@H]1O[C@H]12 (stereo partly specified) as the compound, how does the “activity, negative = inhibition” value read?
A: 4.74%

Q: C(=C/c1ccccc1)/CN1CCN(C(c2ccccc2)c2ccccc2)CC1 was tested. Which “activity, negative = inhibition” value did it give?
A: -4.48% [at 12.8 µM]

Q: Which “activity, negative = inhibition” value does the source give for COc1cc2nc(N(C)CCCNC(=O)[C@@H]3CCCO3)nc(N)c2cc1OC here?
A: -0.47% [at 12.8 µM]

System: CP335
Test: as above
Details: P. falciparum in erythrocytes, SYBR Green DNA, 72 h; series mostly up to 28.7 µM; activity, negative = inhibition: at the top concentration
How it was run: as §1

Q: Which Potency does the source give for OC[C@H](S)CS here?
A: 3.38 µM (active)

Q: How did the “activity, negative = inhibition” value turn out when N[C@H](COP(=O)(O)O)C(=O)O was run?
A: 14.3%

Q: For C[N+]1(C)[C@@H]2CC(OC(=O)[C@@H](CO)c3ccccc3)C[C@@H]1[C@H]1O[C@H]12 (stereo partly specified), which “activity, negative = inhibition” value is on record?
A: 0.528%

Q: How did the “activity, negative = inhibition” value turn out when COc1cc2nc(N(C)CCCNC(=O)[C@@H]3CCCO3)nc(N)c2cc1OC was run?
A: 2.38% [at 12.8 µM]

System: DFO2036
Test: as above
Details: P. falciparum in erythrocytes, SYBR Green DNA, 72 h; series mostly up to 28.7 µM; activity, negative = inhibition: at the top concentration
How it was run: as §1

Q: For CC(=O)N1CCN(c2ccc(OC[C@@H]3CO[C@@](Cn4ccnc4)(c4ccc(Cl)cc4Cl)O3)cc2)CC1, which “activity, negative = inhibition” value is on record?
A: -0.483%

Q: How did the “activity, negative = inhibition” value turn out when N[C@H](COP(=O)(O)O)C(=O)O was run?
A: 15.2%

Q: How did the “activity, negative = inhibition” value turn out when C[N+]1(C)[C@@H]2CC(OC(=O)[C@@H](CO)c3ccccc3)C[C@@H]1[C@H]1O[C@H]12 (stereo partly specified) was run?
A: -0.211%

Q: Which “activity, negative = inhibition” value does the source give for C(=C/c1ccccc1)/CN1CCN(C(c2ccccc2)c2ccccc2)CC1 here?
A: 2.14% [at 12.8 µM]

Q: With COc1cc2nc(N(C)CCCNC(=O)[C@@H]3CCCO3)nc(N)c2cc1OC as the compound, how does the “activity, negative = inhibition” value read?
A: 1.41% [at 12.8 µM]

System: DIV14
Test: as above
Details: P. falciparum in erythrocytes, SYBR Green DNA, 72 h; series mostly up to 28.7 µM; activity, negative = inhibition: at the top concentration
How it was run: as §1

Q: How did the Potency turn out when OC[C@H](S)CS was run?
A: 12 µM (active)

Q: How did the “activity, negative = inhibition” value turn out when N[C@H](COP(=O)(O)O)C(=O)O was run?
A: 10%

Q: How did the “activity, negative = inhibition” value turn out when C[N+]1(C)[C@@H]2CC(OC(=O)[C@@H](CO)c3ccccc3)C[C@@H]1[C@H]1O[C@H]12 (stereo partly specified) was run?
A: -6.14%

Q: With COc1cc2nc(N(C)CCCNC(=O)[C@@H]3CCCO3)nc(N)c2cc1OC as the compound, how does the “activity, negative = inhibition” value read?
A: -14% [at 12.8 µM]

System: DIV17
Test: as above
Details: P. falciparum in erythrocytes, SYBR Green DNA, 72 h; series mostly up to 28.7 µM; activity, negative = inhibition: at the top concentration
How it was run: as §1

Q: With OC[C@H](S)CS as the compound, how does the Potency read?
A: 3.38 µM (active)

Q: N[C@H](COP(=O)(O)O)C(=O)O was tested. Which “activity, negative = inhibition” value did it give?
A: 1.55%

Q: With C[N+]1(C)[C@@H]2CC(OC(=O)[C@@H](CO)c3ccccc3)C[C@@H]1[C@H]1O[C@H]12 (stereo partly specified) as the compound, how does the “activity, negative = inhibition” value read?
A: -5.24%

Q: How did the “activity, negative = inhibition” value turn out when C(=C/c1ccccc1)/CN1CCN(C(c2ccccc2)c2ccccc2)CC1 was run?
A: -25.1% [at 12.8 µM]

Q: For COc1cc2nc(N(C)CCCNC(=O)[C@@H]3CCCO3)nc(N)c2cc1OC, which “activity, negative = inhibition” value is on record?
A: -0.577% [at 12.8 µM]

System: DIV30
Test: as above
Details: P. falciparum in erythrocytes, SYBR Green DNA, 72 h; series mostly up to 28.7 µM; activity, negative = inhibition: at the top concentration
How it was run: as §1

Q: With CC(=O)N1CCN(c2ccc(OC[C@@H]3CO[C@@](Cn4ccnc4)(c4ccc(Cl)cc4Cl)O3)cc2)CC1 as the compound, how does the “activity, negative = inhibition” value read?
A: -9.55%

Q: OC[C@H](S)CS was tested. Which “activity, negative = inhibition” value did it give?
A: 0.652%

Q: For N[C@H](COP(=O)(O)O)C(=O)O, which “activity, negative = inhibition” value is on record?
A: 2.39%

Q: With C[N+]1(C)[C@@H]2CC(OC(=O)[C@@H](CO)c3ccccc3)C[C@@H]1[C@H]1O[C@H]12 (stereo partly specified) as the compound, how does the “activity, negative = inhibition” value read?
A: -0.0911%

Q: For C(=C/c1ccccc1)/CN1CCN(C(c2ccccc2)c2ccccc2)CC1, which “activity, negative = inhibition” value is on record?
A: -8.69% [at 12.8 µM]

Q: For COc1cc2nc(N(C)CCCNC(=O)[C@@H]3CCCO3)nc(N)c2cc1OC, which “activity, negative = inhibition” value is on record?
A: -14% [at 12.8 µM]
